Test results taken from PubChem BioAssay (NCATS).
Values joined by “and” are separate entries in the source; they are usually repeats but may differ in a detail not shown here. Equal values may be shown once. Records with an inconclusive call do not appear. Active and inactive are the calls of the source. The call rests on the fitted dose curve.

Experiment: Primary qHTS to identify inhibitors of SARS-CoV-2 cell entry (AID 1645846); further: nearly all actives have a fitted effect of over 45% in size
Details: SARS-CoV-2 pseudovirus cell entry assay, luminescence; activity change, negative = inhibition: at 57.1 µM (top of the series) unless noted; series mostly up to 57.1 µM
Method in brief: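 Entry measured by luciferase signal 48 h after adding SARS-CoV-2-S pseudotyped MLV particles to HEK293-ACE2 cells preincubated 1 h with compounds. Normalisation: bald particles and spike particles.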
Potency means the concentration at half of the fitted maximal effect.

Row | Structure (SMILES) | Potency | activity change, negative = inhibition
1 | NS(=O)(=O)Cc1noc2ccccc12 | inactive | –
2 | O=c1n(CCCN2CCN(c3cccc(Cl)c3)CC2)nc2ccccn12 | – | -23.8%
3 | CC(C)c1c(C(=O)Nc2ccccc2)c(-c2ccccc2)c(-c2ccc(F)cc2)n1CC[C@@H](O)C[C@@H](O)CC(=O)O | – | -13%
4 | CN(C)CCC=C1c2ccccc2C=Cc2ccccc21 | 14.1 µM (active) | –
5 | NS(=O)(=O)c1cc2c(cc1Cl)NC=NS2(=O)=O | inactive | –
6 | CN(C/C=C/C#CC(C)(C)C)Cc1cccc2ccccc12 | – | -3.95%
7 | O[C@@H](CNC[C@H](O)[C@H]1CCc2cc(F)ccc2O1)[C@@H]1CCc2cc(F)ccc2O1 | 22.4 µM (active) | –
8 | NC(=O)c1cn(Cc2c(F)cccc2F)nn1 | inactive | –
9 | C[C@H]1O[C@H](O[C@H]2[C@H](O)[C@@H](O)[C@@H](O[C@H]3[C@H](O)[C@@H](O)[C@H](O)O[C@@H]3CO)O[C@@H]2CO)[C@H](O)[C@@H](O)[C@@H]1N[C@H]1C=C(CO)[C@@H](O)[C@H](O)[C@H]1O | inactive | –
10 | Cc1ncc([N+](=O)[O-])n1CCO | – | -22%
11 | CCn1cc(C(=O)O)c(=O)c2ccc(C)nc21 | inactive | –
12 | Oc1cn2c(n1)Nc1ccc(Cl)c(Cl)c1C2 | inactive | –
13 | CCOC(=O)Nc1ccc2c(c1)N(C(=O)CCN1CCOCC1)c1ccccc1S2 | – | -15.7%
14 | OCCN1CCN(CCCN2c3ccccc3Sc3ccc(C(F)(F)F)cc32)CC1 | inactive | –
15 | CC(C)NC[C@@H](O)COc1ccc(CC(N)=O)cc1 | – | -29.4%
16 | CC(C)C1CCC(C(=O)N[C@H](Cc2ccccc2)C(=O)O)CC1 (stereo partly specified) | – | 2.32% and -12.7%
